Compound activity (PubChem)
DT40 TDP1 no CPT: qHTS for Inhibitors of human tyrosyl-DNA phosphodiesterase 1 (TDP1): qHTS in cells in absence of CPT; DT40 Tdp1-/- hTDP1 cells, no CPT, ATP luminescence, 48 h; Potency, µM (titrated, usually from 46.2 µM), hits mostly inhibitors; 15% of 420,000 active; AID 686978, 2013; also: nearly all actives have a fitted effect of over 55% in size
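Chicken DT40 Tdp1-/- cells stably complemented with human TDP1 were seeded at 400 cells/well with DMSO in place of 20 nM camptothecin. After compound pinning, cells grew at least 48 hr at 37 °C; viability read by CellTiter-Glo luminescence.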
12-LOX inh: inhibitors of human 12S-lipoxygenase ALOX12; P18054; purified 12hLO, xylenol orange hydroperoxide absorbance; Potency, µM (top dose mostly 108 µM), most hits filed as inhibitors; 1.1% of 580,000 active
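Hydroperoxide product was detected by ferrous iron/xylenol orange as the 573 to 405 nm absorbance ratio. Arachidonic acid at 40 uM (final) was turned over for 30 min at room temperature by 150 nM human 12hLO, pH 7.0 Hepes buffer, after 15 min compound preincubation.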
HT1080 IDH1KD tx: kills HT-1080 cells with IDH1 knockdown | Potency, µM (series often up to 46.1 µM), most hits filed as cytotoxic | HT-1080 IDH1 knockdown viability, ATP luminescence, 48 h | 2% of 360,000 active
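Knockdown cells (IDH1KD HT-1080) received compounds 2 h after plating at 750 cells/well and were kept 48 h at 37 °C in 5% FBS RPMI. A CellTiter-Glo luminescence read gave % activity for curve fitting.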
IL1B secr inh: inflammasome signaling inhibition, IL-1 beta readout. THP-1 LPS/ATP IL-1B secretion, AlphaLISA, 16 h; stronger effect = lower value. activity change, % at 57.5 µM. 4.7% of 360,000 active. AID 743279; in the data active = activity change below about -50%; inconclusive = mostly about -30% to -49%
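THP-1 cells pretreated 1 hr with compounds (up to 57.5 uM final), then stimulated with LPS (250 ng/mL final) plus ATP (1.25 mM final); secreted IL-1B measured by AlphaLISA after 16 hr, decreased signal indicating inhibition.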
HT1080-NT tox: kills 2HG-producing HT-1080-NT fibrosarcoma cells | HT-1080-NT fibrosarcoma viability, CellTiter-Glo ATP luminescence, 48 h | 1.6% of 360,000 active | AID 686970 | Potency, µM (highest dose often 46.1 µM), usual class: cytotoxic;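 also: NT is the 2HG producing partner of a matched IDH1 knockdown line; nearly all actives have a fitted effect of over 55% in size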
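Compounds were tested in concentration-response format on HT-1080-NT cells for 48 hours at 37 degrees C. Cell viability came from CellTiter-Glo luminescence; curves were classified by r2, response magnitude and activity.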
DT40 TDP1 CPT: DT40-hTDP1 cell growth loss with CPT. Potency, µM (doses to about 46.2 µM), actives largely listed as inhibitors. chicken DT40 Tdp1-/-;hTDP1 cells + 20 nM CPT, ATP luminescence, 48 h. 12% of 420,000 active; also: nearly all actives have a fitted effect of over 55% in size
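Chicken DT40 Tdp1-/- cells complemented with human TDP1, 400 cells/well, exposed to compounds plus 20 nM camptothecin for at least 48 h at 37 C; viability read as ATP content by CellTiter-Glo luminescence.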
Numbers stand for hits; . = inactive; ? = inconclusive; / = no result shown. This excerpt belongs to a sample that is enriched for hits. Unless noted, calls follow the shape of the dose curve; as a rule, active = well fitted curve in the direction sought with a large enough effect; inconclusive = small, poorly fitted or top-dose-only effect, or another doubt; inactive = no such curve, though single readings can be large; an effect the other way counts as inactive or inconclusive.

SMILES | DT40 TDP1 no CPT | 12-LOX inh | HT1080 IDH1KD tx | IL1B secr inh | HT1080-NT tox | DT40 TDP1 CPT
N#Cc1ccccc1NC(=O)COC(=O)c1ccc2c(c1)NC(=O)CS2 | / | . | / | / | / | /
CCc1ccccc1NC(=O)CSc1nnc2ccc3ccccc3n12 | ? | . | / | / | / | ?
COc1ccc(-c2sc(NC(=O)c3ccc(C)cc3)nc2-c2ccc([N+](=O)[O-])cc2)cc1 | ? | ? | . | . | . | 23µM
O=C(CCCC1C(=O)Nc2ccccc21)NCCc1noc(-c2ccccc2)n1 (configuration not stated) | / | . | / | / | / | /
O=C(NCc1ccc2c(c1)OCO2)c1ccc(NC(=O)c2nsc3ccccc23)cc1 | / | . | / | / | / | /
COc1ccc(CCC(=O)N2CCCC(c3nc(-c4ccccc4)no3)CCNC(=O)CC2)cc1 (configuration not stated) | / | . | / | / | / | /
COc1ccc([N+](=O)[O-])cc1NC(=S)NC(NC(=O)C(c1ccccc1)c1ccccc1)C(Cl)(Cl)Cl (configuration not stated) | ? | . | 5.8µM | . | ? | ?
COc1ccc(C(=O)N2CCCC(C(=O)NCc3ccccc3)CCNC(=O)CC2)cc1F (configuration not stated) | / | . | / | / | / | /
COc1ccc(S(=O)(=O)N2CCCC2)cc1OC | ? | . | . | . | . | .
O=C(C#Cc1ccccc1)c1ccccc1 | 0.58µM | . | 18µM | -108 | ? | 0.73µM
O=C(C1CC1)N1CCc2cc(Br)cc(S(=O)(=O)N3CCN(c4cccc(C(F)(F)F)c4)CC3)c21 | 8.2µM | . | / | / | / | ?
CC(C)CCNC(=O)c1ccc(OC2CCN(S(=O)(=O)N(C)C)CC2)cc1 | ? | . | . | . | . | ?
O=c1c(O)c(-c2ccc3c(c2)OCO3)oc2ccccc12 | ? | ? | ? | . | ? | 18µM
COc1cn(CC(=O)Nc2ccc(C(F)(F)F)cc2)c(CN2CCN(C(C)=O)CC2)cc1=O | / | . | / | / | / | /
CCCN(CCC)C(=O)C1COC2(CCCCC2)N1C(=O)c1ccccc1 (configuration not stated) | / | . | / | / | / | /
Cc1ccccc1OCc1nnc(SCC(=O)Nc2ccc3nc(SCC(=O)Nc4ccccc4)sc3c2)n1C | 15µM | . | ? | . | . | ?
C[C@]12c3[nH]c4cc(-c5ccco5)ccc4c3CCN1C(=O)[C@@H](CC(=O)NCc1cccc(C(F)(F)F)c1)C[C@@H]2C(=O)N1CCCCC1 | 26µM | . | ? | -60 | ? | ?
O=C(NCCSC1CCCC1)c1ccncc1 | / | . | / | / | / | /
Cc1ccc(NC(=O)C2CCN(c3nc4ccccc4nc3C(F)(F)F)CC2)cc1C | ? | . | / | / | / | ?
COc1cc(OC)cc(C(=O)Nc2ccc(-c3nc4cc(C(C)C)ccc4o3)cc2)c1 | 20.6µM | . | / | / | / | 20.6µM
C(=Nc1ccccc1-c1ccccc1N=Cc1ccc2ccccc2c1)c1ccc2ccccc2c1 | / | . | / | / | / | /
O=C(Cn1cnc2ccccc21)NC(c1ccccc1)c1ccccc1 | . | . | ? | . | . | ?
Cc1ccc(C=C2C=C(c3ccccc3)OC2=O)cc1 | 25.9µM | . | . | . | . | ?
CCN(CC)S(=O)(=O)c1cccc(-c2nnc(SCC(=O)c3cc(C)n(C)c3C)o2)c1 | 20.6µM | . | . | . | . | 20.6µM
c1ccc(N2CCN(CCNCC3CNc4ccnn4C3)CC2)cc1 (configuration not stated) | / | . | / | / | / | /
SMILES | DT40 TDP1 no CPT | 12-LOX inh | HT1080 IDH1KD tx | IL1B secr inh | HT1080-NT tox | DT40 TDP1 CPT
OC(c1ccc(F)c(F)c1)c1nc(-c2cnc3ccccc3c2)cs1 (configuration not stated) | 21µM | . | . | . | ? | ?
CC(=O)Nc1ccc(S(=O)(=O)N(Cc2cccnc2)Cc2cc3ccccc3[nH]c2=O)cc1 | 18.4µM | . | . | . | . | 16.4µM
CC(C)(C)C(=O)c1cn(CCOc2ccc(F)cc2)c2ccccc12 | / | . | / | / | / | /
N=c1sccn1CC(=O)Nc1ccccc1Cc1ccccc1 | ? | . | . | -51 | . | ?
COC(=O)COc1cccc(NS(=O)(=O)c2cccc([N+](=O)[O-])c2)c1 | . | . | . | -194 | . | .
COc1cc(OC)cc(C(=O)Nc2ccc(Nc3ccccc3)cc2)c1 | ? | . | . | . | . | 21µM
